# According to PubChem BioAssay (NCI):
# About 79,000 compounds went through this panel and 15% of them were active in at least one assay; those are over-represented in the sample as a whole. A number with no mark means an inactive call. Activity calls are given as the source filed them. No stated cut-off is given here; in the data, active means growth inhibition above about 70%; inactive means the rest.
# Legend:
# [1] = NCI Yeast Anticancer Drug Screen. Data for the rad52 strain (AID 147);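 further: 0% = growth of vehicle-treated control cultures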; settings: S. cerevisiae rad52 mutant growth inhibition, hits give high values
# Outline: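 Growth of repair-deficient yeast cells was compared between compound-treated and vehicle-treated cultures to give percent inhibition.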
# [2] = NCI Yeast Anticancer Drug Screen. Data for the wt1 strain (AID 149);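 further: 0% = growth of vehicle-treated wt1 cultures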; settings: S. cerevisiae wt1 strain (SPY 50644) growth inhibition, hits give high values
# Outline: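 Using yeast strain wt1, compound-induced growth inhibition was determined against vehicle-treated cultures.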
# [3] = NCI Yeast Anticancer Drug Screen. Data for the rad50EPP+ strain (AID 151);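 further: 0% = growth of vehicle-treated control cultures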; settings: S. cerevisiae rad50 mutant strain, hits give high values
# Outline: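 Measured: growth inhibition of rad50EPP+ yeast. Reference: vehicle-treated controls. Screen uses strains with defined genetic alterations in DNA damage repair or cell cycle control.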
# [4] = NCI Yeast Anticancer Drug Screen. Data for the mgt1 strain (AID 153); settings: S. cerevisiae mgt1 mutant growth inhibition, hits give high values
# Outline: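 Compounds were applied to mgt1 mutant yeast, and growth was then compared against vehicle-treated control cultures to give percent inhibition.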
# [5] = NCI Yeast Anticancer Drug Screen. Data for the rad50 strain (AID 155);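 further: 0% = growth of vehicle-only cultures of the same strain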; settings: S. cerevisiae rad50 strain growth inhibition, hits give high values
# Outline: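 Relative growth inhibition (compound vs vehicle) was measured in yeast with a defined repair-gene alteration.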
# [6] = NCI Yeast Anticancer Drug Screen. Data for the mec2-1 strain (AID 157); settings: S. cerevisiae mec2-1 strain, hits give high values
# Outline: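 Compounds were applied to mec2-1 yeast cells. Their growth was then compared with that of vehicle-treated cultures to give growth inhibition.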
# [7] = NCI Yeast Anticancer Drug Screen. Data for the rad14 strain (AID 159);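 further: 0% = growth of vehicle-treated control cultures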; settings: S. cerevisiae rad14 strain growth inhibition, hits give high values
# Outline: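 Screen for anticancer potential: a yeast strain altered in DNA damage repair is grown with compound, and reduced growth is quantified against vehicle controls.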
# [8] = NCI Yeast Anticancer Drug Screen. Data for the sgs1 mgt1 strain (AID 161);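 further: 0% = growth of cultures given vehicle only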; settings: S. cerevisiae sgs1 mgt1 strain, hits give high values
# Outline: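 This yeast growth screen uses a strain with defined DNA-repair lesions; compound-treated growth is compared with vehicle-treated growth.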
# [9] = NCI Yeast Anticancer Drug Screen. Data for the CLN2oe strain (AID 163);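 further: 0% = growth of vehicle-only control cultures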; settings: S. cerevisiae CLN2oe strain, hits give high values
# Outline: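 Cells of an engineered yeast line with disturbed cell-cycle regulation are treated with compound. Inhibition of growth is then calculated relative to the vehicle-treated reference.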
# [10] = NCI Yeast Anticancer Drug Screen. Data for the cln2 rad14 strain (AID 165);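 further: 0% = growth equal to vehicle treated cultures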; settings: S. cerevisiae cln2 rad14 strain, hits give high values
# Outline: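 Strain: cln2 rad14 yeast, altered in cell cycle control and DNA damage repair. Read-out: growth inhibition vs vehicle.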
# [11] = NCI Yeast Anticancer Drug Screen. Data for the bub3 strain (AID 167); settings: S. cerevisiae bub3 mutant strain, hits give high values
# Outline: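 Screening used yeast with an engineered genetic alteration affecting cell cycle control. Compound-exposed cultures were compared with vehicle cultures, and reduced growth was taken as inhibition.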
# [12] = NCI Yeast Anticancer Drug Screen. Data for the mlh1 strain (AID 171);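 further: 0% = growth of vehicle-treated control cultures of the same strain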; settings: S. cerevisiae mlh1 strain growth inhibition, hits give high values
# Outline: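 Test agents were incubated with yeast bearing a defined DNA damage repair or cell cycle control alteration; values are growth inhibition normalised to vehicle-treated cultures.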
# [13] = NCI Yeast Anticancer Drug Screen. Data for the sgs1 strain (AID 173);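 further: 0% = growth of vehicle-only control cultures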; settings: S. cerevisiae sgs1 mutant, hits give high values
# Outline: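 Strain with an altered DNA repair or cell cycle pathway exposed to compound. Growth then measured. Value = inhibition versus vehicle control.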
# [14] = NCI Yeast Anticancer Drug Screen. Data for the mlh1 rad18 strain (AID 175); settings: S. cerevisiae mlh1 rad18 strain growth inhibition, hits give high values
# Outline: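 A repair-deficient yeast strain is exposed to test compound, and growth is scored relative to vehicle-treated controls.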
# [15] = NCI Yeast Anticancer Drug Screen. Data for the rad18 strain (AID 177); settings: S. cerevisiae rad18 mutant growth inhibition, hits give high values
# Outline: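 DNA-repair-defective yeast; compound treatment; growth inhibition scored against vehicle.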
# [16] = at 5.0 µM (retest, dose inferred, filed as 0.5)
# [17] = at 50.0 µM (retest, dose inferred, filed as 5.0)
smiles,measurement,setting,value
COC(=O)C(Cl)(Cl)N=Nc1c(Cl)cc(Cl)c(C)c1Cl,growth inhibition,[1]; at 1.2 µM,-14%
same,growth inhibition,[1]; at 3.7 µM,83% (active)
same,growth inhibition,[1]; at 11.0 µM,97% (active)
same,growth inhibition,[1]; at 33.0 µM,98% (active)
same,growth inhibition,[1]; at 100.0 µM,97% (active)
same,growth inhibition,[2]; at 1.2 µM,-12%
same,growth inhibition,[2]; at 3.7 µM,52%
same,growth inhibition,[2]; at 11.0 µM,99% (active)
same,growth inhibition,[2]; at 33.0 µM,99% (active)
same,growth inhibition,[2]; at 100.0 µM,99% (active)
same,growth inhibition,[3]; at 1.2 µM,12%
same,growth inhibition,[3]; at 3.7 µM,83% (active)
same,growth inhibition,[3]; at 11.0 µM,99% (active)
same,growth inhibition,[3]; at 33.0 µM,99% (active)
same,growth inhibition,[3]; at 100.0 µM,99% (active)
same,growth inhibition,[4]; at 1.2 µM,-50%
same,growth inhibition,[4]; at 3.7 µM,20%
same,growth inhibition,[4]; at 11.0 µM,96% (active)
same,growth inhibition,[4]; at 33.0 µM,98% (active)
same,growth inhibition,[4]; at 100.0 µM,99% (active)
same,growth inhibition,[5]; at 1.2 µM,-34%
same,growth inhibition,[5]; at 3.7 µM,46%
same,growth inhibition,[5]; [16],49%
same,growth inhibition,[5]; at 11.0 µM,96% (active)
same,growth inhibition,[5]; at 33.0 µM,92% (active)
same,growth inhibition,[5]; [17],99% (active)
same,growth inhibition,[5]; at 50.0 µM,92.5% (active)
same,growth inhibition,[5]; at 100.0 µM,96% (active)
same,growth inhibition,[6]; at 1.2 µM,-40%
same,growth inhibition,[6]; at 3.7 µM,68%
same,growth inhibition,[6]; [16],54%
same,growth inhibition,[6]; at 11.0 µM,97% (active)
same,growth inhibition,[6]; at 33.0 µM,98% (active)
same,growth inhibition,[6]; [17],99% (active)
same,growth inhibition,[6]; at 50.0 µM,91.3% (active)
same,growth inhibition,[6]; at 100.0 µM,98% (active)
same,growth inhibition,[7]; at 1.2 µM,-51%
same,growth inhibition,[7]; at 3.7 µM,59%
same,growth inhibition,[7]; at 11.0 µM,80% (active)
same,growth inhibition,[7]; at 33.0 µM,99% (active)
same,growth inhibition,[7]; at 100.0 µM,98% (active)
same,growth inhibition,[8]; [16],14%
same,growth inhibition,[8]; [17],69%
same,growth inhibition,[8]; at 50.0 µM,91.9% (active)
same,growth inhibition,[9]; at 1.2 µM,36%
same,growth inhibition,[9]; at 3.7 µM,22%
same,growth inhibition,[9]; at 11.0 µM,97% (active)
same,growth inhibition,[9]; at 33.0 µM,99% (active)
same,growth inhibition,[9]; at 100.0 µM,99% (active)
same,growth inhibition,[10]; [16],2%
same,growth inhibition,[10]; [17],-66%
same,growth inhibition,[10]; at 50.0 µM,88.2% (active)
same,growth inhibition,[11]; at 1.2 µM,-32%
same,growth inhibition,[11]; at 3.7 µM,11%
same,growth inhibition,[11]; [16],5%
same,growth inhibition,[11]; at 11.0 µM,92% (active)
same,growth inhibition,[11]; at 33.0 µM,98% (active)
same,growth inhibition,[11]; [17],-28%
same,growth inhibition,[11]; at 50.0 µM,93.2% (active)
same,growth inhibition,[11]; at 100.0 µM,98% (active)
same,growth inhibition,[12]; at 1.2 µM,-34%
same,growth inhibition,[12]; at 3.7 µM,6%
same,growth inhibition,[12]; at 11.0 µM,96% (active)
same,growth inhibition,[12]; at 33.0 µM,100% (active)
same,growth inhibition,[12]; at 100.0 µM,100% (active)
same,growth inhibition,[13]; at 1.2 µM,10%
same,growth inhibition,[13]; at 3.7 µM,88% (active)
same,growth inhibition,[13]; at 11.0 µM,87% (active)
same,growth inhibition,[13]; at 33.0 µM,99% (active)
same,growth inhibition,[13]; at 100.0 µM,100% (active)
same,growth inhibition,[14]; [16],59%
same,growth inhibition,[14]; [17],99% (active)
same,growth inhibition,[14]; at 50.0 µM,93.2% (active)
same,growth inhibition,[15]; at 1.2 µM,28%
same,growth inhibition,[15]; at 3.7 µM,87% (active)
same,growth inhibition,[15]; at 11.0 µM,96% (active)
same,growth inhibition,[15]; at 33.0 µM,98% (active)
same,growth inhibition,[15]; at 100.0 µM,99% (active)
